From PubChem BioAssay (NCI)
Compounds without any hit were thinned out: in the full panel of roughly 83,000, 20% have a hit.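 Percent growth is the endpoint: 0 to 100 indicates growth inhibition (40 means 60% inhibition), 0 means no net growth, and negative values indicate cell death.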 Values without a mark were called inactive. Activity calls are given as the source filed them. How the source made its calls: active means growth percent below 10; inactive means the rest.

Each molecule was assayed on MDA-MB-468 breast (assay: NCI-60 one-dose screen, 48 h (100 = growth as untreated, 0 = no growth, -100 = all killed)). Conditions: 10 µM unless noted.

SMILES | growth
COc1ccc(C(=O)Cn2c(C(=O)c3ccccc3)nc3ccccc32)cc1 | 2.35% (active)
CCNC(=O)C#Cc1ccc2c(C(=Nc3ccc(CN(C)C)cc3)c3ccccc3)c(O)[nH]c2c1 | 17.2%
C/C(CC(C)C)=N/NC(N)=S | 7.03% (active)
CN1CC[C@@H](c2c(O)cc(O)c3c(=O)cc(-c4ccccc4Cl)oc23)[C@@H]1CO | -44.2% (active)
CCC1(C2CCCC2)NC(=O)NC1=O (stereo not given) | 101%
Cc1cc(=O)oc2cc(OCCCOc3ccc(/C=C/C(=O)Nc4ccc(Cl)cc4)cc3)ccc12 | 73.9%
CCCCCCCCCN(CCCCCCCCC)C(C)C(=O)c1ccc2cc(Br)c3ccccc3c2c1 (stereo not given) | 99.2%
Cc1nc2c(c(N3CCCc4ccccc43)n1)CCC2 | 8.12% (active)
O=C(O)COc1ccc(-c2cssc2=S)cc1 | 99.5%
CCc1ccc2c(c1)N(CCO)C1=C(C(=O)OC1)C2c1cccc(Br)c1 (stereo not given) | 25.8%
N#Cc1c(NC(=O)c2ccc(F)c(Cl)c2)sc2c1CCC(=O)C2 | -20% (active)
CC(=O)N1CCN(c2ccc(OCC3CO[C@](Cn4ccnc4)(c4ccc(Cl)cc4Cl)O3)cc2)CC1 (stereo not given in full) | 26.5%
COc1cc(OC)c(C(=O)C(CN(C)C)CN(C)C)cc1OC | -73.3% (active)
COc1cc(/C=C/c2cc(O)c3cc(C(C)=O)c(=O)oc3c2)cc2c1O[C@]1(C)CC[C@@H](O)C(C)(C)[C@H]1C2 | 65%
C=C1C(=O)O[C@H]2[C@H]1CC/C(COC(=O)/C=C\C(=O)NCc1ccc(Cn3c(=O)sn(CCCCC)c3=O)cc1)=C\CC[C@@]1(C)O[C@@H]21 | 47%
CCN(CC)CCOc1cccc2c1C(=O)c1ccccc1C2=O | 91.4%
COc1ccc(C/C(C)=C(\c2ccc(O)cc2)c2ccc(OCCCN(C)C)cc2)cc1 | 86.8%
C#Cc1ccc(-n2c(/C=C/c3cc(OC)cc(OC)c3)nc3ncccc3c2=O)cc1 | 37.4%
COC(=O)[C@]12CC[C@@H](C)[C@H](C)[C@@H]1C1=CC[C@@H]3[C@@]4(C)C(C=O)=C[C@@](C)(COS(C)(=O)=O)C4[C@H](O)C[C@@]3(C)[C@]1(C)CC2 (stereo not given in full) | -64.7% (active)
COc1ccc(C(=O)c2cc(OC)c(OC)c(OC)c2)cc1/C=C/C(=O)c1cc(OC)c(OC)c(OC)c1 | 73%

SMILES | growth
O=c1nc(Nc2cccc(Cl)c2)oc2cc(Cl)oc(=O)c12 | 75.1%
Nc1nc(-c2ccc(Cl)cc2)nc2c1sc(=S)n2-c1ccccc1 | 27.3%
O=C(O)c1cc([N+](=O)[O-])ccc1Cl | 109%
CCOC(=O)C1C(=O)C(=O)N(C(C)C)C1C(=O)OCC (stereo not given) | 98.4%
C[N+]1(CC2CO2)CCCCCC1 (stereo not given) | 103%
CC(Nc1c(C#N)cnc2ccc(-c3cncc(-c4n[nH]c(=O)o4)c3)cc12)c1ccccc1 (stereo not given) | -41.7% (active)
COC(=O)[C@@H](Cc1c[nH]c2ccccc12)NC(=O)[C@H](Cc1ccccc1)NCc1ccncc1 | 103%
NS(=O)(=O)c1ccc(C(=O)NN2C(=O)c3ccccc3C2=O)cc1 | 122%
C=C1C(=O)O[C@H]2[C@H]1CC/C(COC(=O)c1ccc3ccccc3c1)=C\CC[C@@]1(C)O[C@@H]21 | -57.9% (active)
O=C(O)/C=C/C(=O)NCc1ccccc1 | 101%
Cn1cc(-c2csc(-c3cn(C)c4ccc(Br)cc34)n2)c2cnccc21 | -68.4% (active)
CCN1CCN(c2ccc(Nc3ncnc4c3nnn4CCc3cc(OC)cc(OC)c3)cc2)CC1 | 76.1%
COc1cccc(-c2cc(-c3cccc(NS(C)(=O)=O)c3)nc(N)c2C#N)c1O | 2.89% (active)
CN1CCN(c2ccc(N3Cc4ccccc4OC4=C3C(=O)c3c(O)ccc(O)c3C4=O)cn2)CC1 | -60.1% (active)
CCOc1ccc(-n2c(-c3cc(OC)c(OC)c(OC)c3)nnc2-c2ccc(OC)cc2N)cc1 | 1.83% (active)
C/C(=N\NC(N)=S)c1nnn(-c2ccc([N+](=O)[O-])cc2)c1C | 89.3%
COC(=O)c1ccccc1N(C)C | 107%
O=C1NC(=O)/C(=C/c2ccc(OCc3cc4ccccc4nc3Cl)cc2)S1 | 92%
COc1ccc(/C=N\NC(=O)c2cnn(CC(O)c3ccccc3)c2N)cc1OCc1ccc(Cl)cc1 (stereo not given) | 76.8%
COc1cc2nc(-c3ccc(C#N)cc3)[nH]c(=O)c2cc1OC | 113%
